The text below walks through data of ChEMBL document CHEMBL3988442, “University of Dundee, Small-Polar-MMV Screening Library” (2021).

For test [1], the target named is T1, Aspartate--tRNA(Asp/Asn) ligase (Mycobacterium tuberculosis (strain ATCC 25618 / H37Rv)) (UniProt P9WFW3). Note: in the data most compounds retested in dose-response had high values.
T1 sequence (whole entry): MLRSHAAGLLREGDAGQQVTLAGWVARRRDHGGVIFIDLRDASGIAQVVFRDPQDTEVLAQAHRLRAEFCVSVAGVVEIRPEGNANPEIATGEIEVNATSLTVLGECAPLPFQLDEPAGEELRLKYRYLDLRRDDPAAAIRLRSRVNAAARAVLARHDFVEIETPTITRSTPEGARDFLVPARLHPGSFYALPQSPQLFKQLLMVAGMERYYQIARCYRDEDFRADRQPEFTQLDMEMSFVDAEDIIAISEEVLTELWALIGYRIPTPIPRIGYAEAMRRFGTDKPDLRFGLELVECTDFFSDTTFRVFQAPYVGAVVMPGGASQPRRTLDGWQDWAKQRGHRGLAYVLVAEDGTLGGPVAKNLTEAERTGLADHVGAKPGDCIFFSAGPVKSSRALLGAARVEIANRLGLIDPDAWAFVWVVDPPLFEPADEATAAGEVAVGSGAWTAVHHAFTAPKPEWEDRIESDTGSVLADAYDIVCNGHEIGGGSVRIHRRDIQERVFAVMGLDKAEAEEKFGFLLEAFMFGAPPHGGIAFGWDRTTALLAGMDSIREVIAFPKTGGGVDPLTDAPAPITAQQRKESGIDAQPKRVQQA
The test can be described thus: Assay for Asp RNA synthetase-1 from Mycobacterium tuberculosis. In kind it is functional. On the set-up: scale not given: direction of the effect not stated beside the values. The conditions noted are these: 30 µM.

The target of test [2] is Shiga toxin 2 (Escherichia coli O157:H7) (UniProt P09385+P09386). The test can be described thus: E. coli 0.157:H7 Shiga Toxin SOP - stx2 screening assay. To be noted: 30 µM. In kind it is functional. On the set-up: scale not given: direction of the effect not stated beside the values.

Turning to `COc1ccc(C)cc1CN1CCCC1Cn1nc(C)nc1C` (stereo unspecified), the Percent Effect in test [1] is -7.82%; in test [2] it was -25.1%.
As for `O=C(c1ccc(F)c(F)c1)N1CCCC1CN1CCCC1` (stereo unspecified), the values for the Percent Effect in test [1] and in test [2] were -3.65% and -41.7%, respectively.
With `CC(C)(C)NC(=O)CNC(=O)CCc1ccccc1Br`, the results for the Percent Effect in test [1] and in test [2] were 0.279% and -3.39%, respectively.
`O=C(c1ccoc1)N1CC[C@@H]2[C@H]1CCC(=O)N2c1ccccc1`: the Percent Effect in test [1] came out at 1.49%; in test [2] it was 1.4%.
`CCCC(=O)Nc1sc(C(=O)OCC)c(C)c1C#N`: the Percent Effect in test [1] was -1.82%; in test [2], 7.46%.
As to `CC(C(=O)NCc1cccc(N2CC=CC2)c1)n1cccn1` (stereo unspecified), the Percent Effect was -1.41% in test [1] and 27.1% in test [2].
The corresponding values for `O=C(C1CCOCC1)N1C[C@@H]2[C@@H](C1)OCC(=O)N2Cc1ccncc1` are -2.99% and -3.94%.
The corresponding values for `O=C(NCc1ccco1)[C@H]1C[C@H]2OCC[C@H]2N(S(=O)(=O)C2CC2)C1` are 0.786% and -24.1%.
`CC(=O)NC(C)(C)C(=O)Nc1ncc(Cc2ccc(C)c(F)c2)s1`: the Percent Effect is -1.27% in test [1] and -15.4% in test [2].
As to `CN1CC[C@H](c2ccccc2)[C@@H]2[C@H]1CCCCN2C(=O)c1cnccn1`, the Percent Effect was -3.68% in test [1] and 3.52% in test [2].
Regarding `CC(C)C(NC(=O)Cn1ccc(=O)n(C)c1=O)c1ccc(F)cc1` (stereo unspecified), the Percent Effect in test [1] is 4.7%; in test [2] it was -13.7%.
`O=C(Cc1cccnc1)N1CCC(OCc2ccccc2)CC1`: the Percent Effect in test [1] was -3.5%; in test [2] it was 7.67%.
As to `CCN1CC2(CCC1=O)CCN(C(=O)c1ccc(Cl)cc1O)CC2`, the Percent Effect in test [1] was -1.67%; in test [2] it was -16.7%.
The corresponding values for `CCCN1CCC(NC(=O)c2ccc(F)cc2I)CC1` are -6.77% and 2.29%.
For `Cc1cc2c(=O)n3c(nc2s1)CCN(Cc1cnc(C(C)C)nc1)CC3`, the Percent Effect came to 6.6% in test [1] and 14.8% in test [2].
On to `CC(C)Cc1nc(OCC(=O)O)c(C#N)c2c1CCC2`, for which the Percent Effect is 0.639% in test [1] and -5.61% in test [2].
The corresponding values for `Cc1cc(C)n(CC2CN(CC(=O)NC3CCCC3)CCO2)n1` (stereo unspecified) are 0.91% and 13.3%.
For `COCCCN(CCOC)C(=O)Nc1ccc(C)cc1C`, the Percent Effect in test [1] came out at 0.599%; in test [2] it was 1.16%.
For the compound `Cc1nccc([C@@H]2C[C@@H]3CCN(S(C)(=O)=O)C[C@H]3O2)n1`, the Percent Effect in test [1] was found to be 2.92%; in test [2] it was 11.1%.
For the compound `Cc1csc(N2CCCN(C(=O)c3cnns3)CC2)n1`, the Percent Effect was 1.66% in test [1] and -7.36% in test [2].
With `CCCOc1ccc(CNC(=O)N2CCC(C(N)=O)C2)cc1` (stereo unspecified), the Percent Effect in test [1] was 0.4%; in test [2], -0.133%.
For the compound `Cc1nc(C)n(CC2CCCN2CCCOc2ccc(F)cc2)n1` (stereo unspecified), the Percent Effect in test [1] is -8.6%; in test [2], 0.578%.
`Cc1ccc2c(c1)OCCCC2NCc1nnc2n1CCCCC2` (stereo unspecified): the Percent Effect in test [1] is -4.58%; in test [2] it was 3.72%.
The corresponding values for `COc1ccc(OCC(=O)NC(C)c2ccc(F)cc2)c(C(=O)O)c1` (stereo unspecified) are 0.691% and 12%.
On to `COCc1cnc2n1CCN(Cc1cccnc1)C2C` (stereo unspecified), for which the figures for the Percent Effect in test [1] and in test [2] were 4.46% and -10.3%, respectively.
Turning to `CCS(=O)(=O)N1C[C@H]2CN(Cc3cccnc3)C(=O)[C@H]2C1`, the Percent Effect is 3.48% in test [1] and -32.6% in test [2].
The corresponding values for `Cc1nc(CN2CCc3ncnc(-c4ccc(F)cc4)c3CC2)cs1` are -0.199% and 5.58%.
As for `Cn1ncc2c(=O)[nH]c(CN3CCCC3Cc3ccccc3)nc21` (stereo unspecified), the Percent Effect in test [1] stood at 2.98%; in test [2], 35.6%.
Turning to `Cc1cc(-c2nn(C)c(Cl)c2CN2Cc3ccccc3C(O)C2)no1` (stereo unspecified), the Percent Effect in test [1] turned out to be 8.53%; in test [2] it was 43.3%.
For `OC(COCc1ccc(Cl)cc1)CN1CCC(c2ccn[nH]2)CC1` (stereo unspecified) the same measures were -1.57% and -33%.
`Cc1cncc(C2CCCN(C(=O)c3scnc3C)C2)n1` (stereo unspecified): the Percent Effect in test [1] was -4.36%; in test [2], -1.58%.
Regarding `CCO[C@H]1CO[C@@]2(CCCN(S(=O)(=O)c3ccccc3)C2)C1`, the Percent Effect is 4.62% in test [1] and -21.7% in test [2].
Turning to `O=C(Cc1ccc2c(c1)CCO2)N1CCCCC1Cn1cccn1` (stereo unspecified), the figures for the Percent Effect in test [1] and in test [2] were -2.75% and -6.84%, respectively.
For `COc1ccccc1NC(=O)CSC1CCc2ccccc2NC1=O` (stereo unspecified) the same measures were -0.871% and -1%.
For `Cn1ncc(C(=O)N2CCCC(n3cccn3)C2)c1C1CC1` (stereo unspecified), the Percent Effect in test [1] was 3.87%; in test [2] it was -7.05%.
For `CC(NC(=O)c1cccs1)C(=O)NCc1cccnc1N1CCCCC1` (stereo unspecified) the same measures were -3.06% and 11%.
For `Cc1noc(Cl)c1CCC(=O)N1CCC(CC(N)=O)CC1`, the Percent Effect was 0.618% in test [1] and 17.9% in test [2].
For the compound `CNC(=O)[C@H]1C[C@@H]2CN(S(=O)(=O)c3ccccc3)C[C@@H]2N1C(C)=O`, the Percent Effect in test [1] was 2.08%; in test [2], -6.09%.
Regarding `CCN(CC(=O)NC(C)C)S(=O)(=O)N1CCCCCC1`, the Percent Effect in test [1] was -4.33%; in test [2] it was -4.09%.
`COCCC(=O)N1CCCC2(CCC(=O)N2CCOC)CC1` (stereo unspecified): the Percent Effect in test [1] was 0.751%; in test [2], -11.1%.
Turning to `CCN1CCC2(C=C(C(=O)NC3CC3)c3ccccc32)CC1`, the Percent Effect in test [1] is -0.796%; in test [2] it was 1.55%.
As to `CC(C)Oc1cc(N2CCC(N3CCC(O)CC3)CC2)nc(N)n1`, the Percent Effect in test [1] was -2.8%; in test [2], 2.73%.
With `COCC(c1cccc(C(F)(F)F)c1)N(C)C(=O)c1cc(C)no1` (stereo unspecified), the Percent Effect in test [1] was -1.95%; in test [2], 27.2%.
For the compound `Cc1nc(C2(NCC(=O)NCCc3cccs3)CCCC2)no1`, the Percent Effect in test [1] was -3.06%; in test [2], 8.44%.
Turning to `O=C(CC1CCCC1)NCCn1ccc(-c2ccncc2)n1`, the Percent Effect in test [1] turned out to be 7.45%; in test [2], 3.58%.
The corresponding values for `O=C(C1=CC2(CCNCC2)c2ccccc21)N1CCCC1` are 3.17% and -0.391%.
For `CC(C)[C@H](NC(=O)NC1CCS(=O)(=O)C1)C(=O)NCc1ccccc1Cl` (stereo partly specified) the same measures were 0.145% and -30%.
For `CN(C)C[C@H]1OC[C@@H]2CCN(S(=O)(=O)c3ccccc3)C[C@@H]21` the same measures were 4.96% and -1.44%.
For `COCCC(=O)N1CCc2cc(Cl)cc(Cl)c2C1`, the Percent Effect in test [1] was 1.46%; in test [2] it was -18.1%.
Take `Cn1ncc2c(=O)[nH]c(CN3CCC(Cc4ccccc4)CC3)nc21`: the Percent Effect in test [1] was -5.37%; in test [2] it was 0.0557%.
Take `COCCN1CCCC1c1nccnc1Nc1nc(C)cs1` (stereo unspecified): the values for the Percent Effect in test [1] and in test [2] were -3.52% and 0.955%, respectively.
With `CC(C)OCCC(=O)N(C)CCCc1cc(-c2ccccc2)no1`, the Percent Effect in test [1] was 2.1%; in test [2] it was 38.9%.
For the compound `CCc1csc(C2CCCN(C(=O)c3ccnc(N(C)C)c3)C2)n1` (stereo unspecified), the Percent Effect was 1.86% in test [1] and -14.7% in test [2].
Regarding `COc1ccc2c(c1)OC1(CCN(Cc3ccc(F)cc3)CC1)CC2=O`, the Percent Effect is -5.55% in test [1] and 17.6% in test [2].
The corresponding values for `CC(NC1(CNC(=O)C(C)(C)C#N)CCOCC1)c1ccccc1` (stereo unspecified) are -6.25% and -10.5%.
With `COc1ccccc1CC(=O)NCCCN1CCCC1C(=O)N(C)C` (stereo unspecified), the results for the Percent Effect in test [1] and in test [2] were 5.61% and -5.75%, respectively.
For the compound `CC(NC(=O)NCCNc1cnccn1)c1cccs1` (stereo unspecified), the values for the Percent Effect in test [1] and in test [2] were -0.971% and -34.6%, respectively.
With `CC1CN(Cc2noc(C3CC3)n2)CCN1Cc1nccn1C` (stereo unspecified), the Percent Effect was -4.25% in test [1] and -11.1% in test [2].
Take `CNC(=O)c1ccc(C(=O)N2CCCC2c2cnn(C)c2)cn1` (stereo unspecified): the figures for the Percent Effect in test [1] and in test [2] were -5.79% and -8.21%, respectively.
Take `CC(C)Cc1noc(CN(C)C(=O)C2COc3ccccc3C2)n1` (stereo unspecified): the Percent Effect in test [1] is -1.81%; in test [2] it was -46.4%.
In the case of `O=C(c1ccc2c(c1)OCO2)N1CCCSCC1CN1CCCC1` (stereo unspecified), the Percent Effect in test [1] is -0.0437%; in test [2], -5.02%.
On to `COCCC(=O)N1C[C@@H]2COC[C@]2(COCc2cccnc2)C1`, for which the Percent Effect in test [1] was 2.14%; in test [2], -6.81%.
For `CN(Cc1cnn(C)c1)C(=O)c1ccc(=O)n(C)n1` the same measures were -3.08% and -8.81%.
`COCC(=O)NCc1cccc(Br)c1`: the values for the Percent Effect in test [1] and in test [2] were -1.9% and 20.1%, respectively.
For the compound `Cc1nc(CN2CCC(N(C)Cc3noc(C(C)C)n3)C2)cs1` (stereo unspecified), the Percent Effect is 8.39% in test [1] and -23.4% in test [2].
Regarding `CN(C)C(=O)N1CCN(C(=O)CCc2ccccc2)[C@H]2CS(=O)(=O)C[C@H]21`, the Percent Effect in test [1] is 3.33%; in test [2], -13.3%.
Take `Cc1noc(C)c1C(=O)N1CC[C@H]2C[C@@H](c3ccncn3)O[C@@H]2C1`: the Percent Effect in test [1] turned out to be 2.79%; in test [2], 3.86%.
For the compound `Cc1cccc(CNCc2c(C(C)C)nn(C)c2N2CCOCC2)n1`, the values for the Percent Effect in test [1] and in test [2] were 7.04% and 12.3%, respectively.
As for `OCC1CCCN1c1cc(NCCc2c[nH]c3ccccc23)ncn1` (stereo unspecified), the Percent Effect in test [1] is 11.5%; in test [2], -28.9%.
For `O=C(NCC1CC1)C1CSCN1S(=O)(=O)c1cccc(F)c1` (stereo unspecified) the same measures were 2.56% and -5.9%.
The corresponding values for `Cc1cc(C)n(CC2CCCN2C(=O)c2ccc3c(c2)OCO3)n1` (stereo unspecified) are -1.99% and -23.4%.
`CCOC(CC)C(=O)NCCC(=O)N1CCN(c2ncccn2)CC1` (stereo unspecified): the Percent Effect in test [1] is 1.17%; in test [2], -0.0687%.
Consider `Cc1nn(C)c(N2CCOCC2)c1CNCc1nccs1`, for which the results for the Percent Effect in test [1] and in test [2] were -2.7% and 28.1%, respectively.
